# DAX1 inh-1: DAX1 (NR0B1) inhibitors, primary screen, cell-based, HEK293, Gal4-DAX1, luciferase luminescence; 340,000 tested, 0.99% active; inhibition, % at 6.75 µM; Nuclear receptor subfamily 0 group B member 1 (Homo sapiens), P51843; AID 504766, 2011; HEK293 Gal4-DAX1 luciferase reporter;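 active means inhibition above the mean over all tested compounds plus 3 SD, cut at about 4.2% in these data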;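 further: 0% = DAX1-transfected cells with DMSO and 100% = empty-vector control cells with DMSO; inhibition shows as a rise in luminescence from relieved DAX1 repression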
# Target sequence (P51843 207-470 limits assumed): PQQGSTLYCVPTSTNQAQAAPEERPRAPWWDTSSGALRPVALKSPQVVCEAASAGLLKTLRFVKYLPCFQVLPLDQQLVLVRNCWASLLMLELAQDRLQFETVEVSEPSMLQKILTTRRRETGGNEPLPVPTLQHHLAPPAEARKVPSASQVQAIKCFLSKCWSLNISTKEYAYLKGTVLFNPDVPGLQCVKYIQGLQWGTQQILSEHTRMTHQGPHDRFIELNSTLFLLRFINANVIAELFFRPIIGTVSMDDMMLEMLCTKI
# hgDAF-12 ag: H. glycines DAF-12 receptor agonists, primary screen, cell-based, luminescence, HEK293, GAL4 fusion, UAS-luciferase | activation, % at 6.8 µM | Nuclear hormone receptor DAF-12 (Heterodera glycines), GAL4 fusion | 370,000 tested, 1.8% active | HEK293 GAL4-hgDAF12 UAS-luciferase reporter, agonist luminescence; normalized to butyrate control;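 active means activation above a cutoff set at the mean of all screened compounds plus 3 SD, cut at about 10% in these data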;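 further: 0% = DMSO wells and 100% = sodium butyrate wells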
# ssDAF-12 act: S. stercoralis DAF-12 nuclear receptor activators, primary screen, cell-based, luminescence, HEK293, GRIP1 co-expression, lit1-tk-luc; activation, % at 6.8 µM; 370,000 tested, 1% active; Nuclear hormone receptor DAF-12 (Strongyloides stercoralis); AID 652126, 2013; HEK293 ssDAF-12/GRIP1 lit1-tk-luc reporter; % of 3 µM dafachronic acid response;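 active means activation above the mean over all tested compounds plus 3 SD, cut at about 0.9% in these data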;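 further: 0% = DMSO-only wells and 100% = 3 µM delta7-dafachronic acid wells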
# hcDAF-12 act: H. contortus DAF-12 nuclear receptor activators, primary screen, cell-based, luminescence, HEK293, lit1-tk-luc reporter; HEK293 hcDAF-12 lit1-tk-luc reporter; 0% DMSO, 100% Δ7-dafachronic acid; activation, % at 6.8 µM; 370,000 tested, 1.4% active; AID 652067, 2013;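 active means activation above the mean of all tested compounds plus 3 SD, cut at about 5.5% in these data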;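 further: 100% = response to 3 µM Δ7-dafachronic acid high control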
# DAX1 inh-2: DAX1 (NR0B1) inhibitors on StAR promoter, primary screen, cell-based, luminescence, SF-1 (NR5A1), full-length DAX-1; HEK293T StAR-luciferase reporter, SF-1/DAX-1 repression relief; 370,000 tested, 1.1% active; inhibition, % at 6.8 µM; AID 652010, 2013;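 active means inhibition above the mean over all tested compounds plus 3 SD, cut at about 3.6% in these data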;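 further: 0% = DAX-1 cells with DMSO and 100% = cells lacking DAX-1 with DMSO; higher inhibition means more luminescence from relief of DAX-1 repression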
# * = called active by the depositor; · = no result given. In the library only some 4.1% were active in any assay of this set; here they are far more common.
SMILES,DAX1 inh-1,hgDAF-12 ag,ssDAF-12 act,hcDAF-12 act,DAX1 inh-2
COc1cc2c3c(c1)c(N=NC(N)=S)c(O)n3C(C)(C)C=C2C,7.1*,0.0,-0.2,-1.2,-0.4
O=C(Nc1ccc(C2SCCS2)cc1)c1ccccc1,·,10.5*,1.6*,4.0,2.1
Cc1ccc(CN2CCNC(=O)C2CC(=O)NCC(F)(F)F)o1 (centres undefined),1.4,1.8,-1.0,-0.2,-0.7
Cc1cccc(NC(=O)c2cccc([N+](=O)[O-])c2O)c1C,2.7,12.8*,-0.2,3.4,4.1*
Cc1ccc(C(=O)Nc2nc(-c3ccccn3)cs2)o1,2.1,-2.1,-1.5,0.9,-1.0
O=C(O)COn1c(-c2ccc(Cl)cc2)nc2ccc(Cl)cc21,1.1,5.4,0.1,6.2*,1.3
Cc1ccccc1NC(=O)NC1(C(=O)N2CCOCC2)CCCCC1,0.4,-2.2,-1.0,0.1,0.4
COC(=O)/C=C/c1sc2nc(C)cc(C)c2c1N=CN(C)C,·,7.4,0.5,5.6*,-0.7
Cc1ccc(SCc2ccc(C(=O)Nc3nccs3)o2)cc1,1.2,7.2,-0.3,0.2,1.6
Cc1nn(-c2cccc(Cl)c2)c(Cl)c1/C=N/NC(=O)c1cccs1,4.7*,10.8*,-0.5,1.9,1.1
Cc1nn(-c2nc(-c3ccco3)cc(C(F)(F)F)n2)c(C)c1Br,4.7*,-0.3,-1.3,-2.2,-0.2
COc1ccc(NC(=O)C2Cc3c(-c4cccc(C(C)=O)c4)ccnc3O2)cc1 (centres undefined),·,1.6,-0.2,-1.5,-1.8
O=S1(=O)CC(N2CC=CC2)CN1Cc1cn(Cc2cccc(Cl)c2)nn1 (centres undefined),·,1.7,-0.9,-0.2,-0.1
Cc1ccc2[nH]c(CN3CCC(CO)(CC4CCCCO4)CC3)c(C)c2c1 (centres undefined),-0.7,-8.9,-0.8,-0.1,-0.9
CCOC(=O)C/C(C)=N\Nc1nc(-c2ccccc2)cs1,-0.8,1.7,1.7*,1.5,0.6
CCOC(=O)CC[C@@H]1CC[C@]2(CCCN(C(=O)c3ccco3)C2)O1,·,-2.3,-1.0,-1.7,0.2
O=C1c2ccccc2C(=O)c2cc(NC(=O)C3CC3)ccc21,2.5,7.1,-1.1,4.9,1.9
COC(=O)C[C@H]1CC[C@H]2[C@@H](COc3ccc(NC(=O)Nc4ccccc4)cc3C(=O)N2C)O1,·,0.6,-0.8,-2.0,0.0
C#CCSc1nc(=O)c2cccnc2n1-c1ccc(C)cc1,4.5*,-2.9,-2.0,-1.0,-0.5
CC(=O)Nc1ccc(CNc2ncnc3ccc(-c4c(C)noc4C)cc23)cc1,3.8,-0.8,1.2*,6.3*,1.7
Cc1ccc(S(=O)(=O)n2ccc(-c3c(-c4ccccc4)noc3C)n2)cc1,·,3.4,-1.4,-2.5,-2.2
Nc1ccc(C(=O)c2cccs2)cn1,0.9,3.2,0.5,5.8*,0.2
CC1Cc2ccccc2N1C(=O)CO/N=C/c1ccccc1OC(F)F (centres undefined),-0.4,-1.0,-1.5,-2.4,-0.8
O=C(Oc1ccc2ccccc2c1Br)N1CCCCCC1,-1.5,-0.5,-0.8,6.5*,2.8
COC(=O)c1ccc(N=Cc2c(-c3ccccc3)[nH][nH]c2=O)cc1,-0.4,-2.1,1.5*,3.1,0.1
SMILES,DAX1 inh-1,hgDAF-12 ag,ssDAF-12 act,hcDAF-12 act,DAX1 inh-2
CCCCNC(=O)C1(C(=O)C2CC2)CC(c2ccccc2C(F)(F)F)=NO1 (centres undefined),·,-2.5,-0.5,4.8,-0.7
C/C(=N\NC(=O)c1c(Cl)c(C)nn1C)c1ccc(NC(=O)C2CCC2)cc1,-1.0,2.8,-1.3,-1.0,-5.9
Cc1cc(C)nc(NS(=O)(=O)c2ccc(NC(=O)CSc3ncn[nH]3)cc2)n1,5.8*,-1.9,-1.2,-0.9,0.2
CC(CCc1ccccc1)NC(=O)c1ccc2nc(N3CCOCC3)sc2c1 (centres undefined),0.7,1.3,-2.0,-1.3,0.2
O=C(Nc1ccc(F)cc1)OCc1cn(Cc2cccc(C(F)(F)F)c2)nn1,·,3.1,-0.7,-0.6,0.4
O=C(O)c1ccccc1/C=N/NC(=O)c1cc(-c2ccco2)nc2ccccc12,-0.5,4.2,2.9*,2.7,-0.2
Cc1cccc(NC(=S)NC(=O)/C=C/c2ccccc2)n1,4.3*,6.0,-0.9,2.2,1.0
COc1ccc(S[C@]2(C(=O)N(C)C)CC(=O)N(c3ccccc3)[C@@H]2c2ccc(OC)cc2)cc1,·,11.8*,-0.1,2.1,-0.8
CC1(N2CCCCC2)C(=O)c2ccccc2C1=O,0.4,1.7,1.0*,1.8,0.4
COc1ccc(CSc2nnc(C)s2)cc1F,0.3,10.8*,-0.1,0.7,2.4
COc1ccc2nc(N(CCN(C)C)C(=O)c3ccc4ccccc4c3)sc2c1,-0.1,0.7,-0.7,1.7,-0.3
O=C(NC1CCCC1)[C@@H]1CCCN1C(=O)[C@H](Cc1cccnc1)NC(=O)N1CCOCC1,·,0.1,-0.4,0.5,0.0
COc1ccc(NC(=O)c2cncn2-c2ccccc2)cc1,2.0,0.5,-0.6,-1.8,-0.3
Cc1ccc2c(C)c(C(=O)N(C)C(C)c3ccon3)oc2c1C (centres undefined),1.9,6.0,0.0,1.0,4.2*
O=Cc1ccc(OCc2ccc3c(c2)OCO3)cc1,1.6,11.0*,0.2,3.2,1.4
CCC(C)C(=O)OCC1(c2ccc(C)cc2OC(=O)C(C)C)CO1 (centres undefined),1.4,2.2,-1.2,-1.7,0.9
O=C1c2ccccc2C(c2nnnn2Cc2ccccc2)N1CCc1ccc(O)cc1 (centres undefined),·,2.1,-0.5,0.1,2.5
CCOC(=O)c1ccc(NC(=O)N2CCCCC2)cc1,1.7,·,·,·,·
COc1cccc(OCc2ccc(Cn3nc(NC(=O)NCCc4ccc(OC)c(OC)c4)c4ccccc43)cc2)c1,·,2.0,2.2*,5.8*,-0.1
O=C(Cc1cccc2ccccc12)Nc1ccc(Br)cc1C(=O)O,5.6*,0.8,-1.0,-1.4,-0.1
CCCCCNC(=O)C(c1ccc(-c2ccccc2)cc1)n1c(=O)c(-c2cc3ccccc3[nH]2)nc2ccccc21 (centres undefined),·,6.0,1.2*,6.0*,1.7
COc1ccc(N=C2SCC(c3ccccc3)=NN2C)cc1,4.3*,-2.0,-1.3,-1.4,0.8
COc1cccc(NC(=O)c2ncc(Cl)c(Cl)c2Cl)c1,0.3,11.3*,-1.9,3.3,0.3
Cc1csc(-c2nc3ccccc3n2C(C)c2nc3ccccc3[nH]2)c1 (centres undefined),·,-1.0,0.3,5.7*,0.7
CN(C)S(=O)(=O)c1cc(NC(=O)CN2CCc3ccccc32)ccc1Cl,-0.7,6.3,1.0*,4.8,0.5
O=C(NCC(=O)N1CCN(C(c2ccccc2)c2ccccc2)CC1)c1ccccc1F,-1.0,-2.0,-1.0,-1.6,-0.3
COc1cccc(NC(=O)Nc2cccc(C)n2)c1,2.2,12.4*,-0.5,1.3,0.6

# Bioassay records as filed in PubChem.
